This is a sample that favours compounds with a hit; in the whole collection about 9.9% have one here.
IL1B secr inh – blocks inflammasome-driven IL-1 beta release; THP-1 LPS/ATP IL-1B secretion, AlphaLISA, 16 h; stronger effect = lower value; activity change, % at 57.5 µM; 360,000 compounds, 4.7% hits; AID 743279; in the data active = activity change below about -50%; inconclusive = mostly about -30% to -49%; also: % is scaled to controls: 0 for no effect and ±100 for the full control effect
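Secreted IL-1B measured by AlphaLISA bead assay after 16 h compound exposure of THP-1 cells; compounds (final up to 57.5 uM) added 1 h before LPS (250 ng/mL) and ATP (1.25 mM) stimulation; lower signal means less secretion.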
KB-V1 MDR tox – kills drug-selected multidrug resistant KB-V1 cells; KB-V1 MDR cells viability, CellTiter-Glo, 72 h; Potency, µM (highest dose often 46.1 µM), usual class: cytotoxic; 400,000 compounds, 3.4% hits; AID 1347076; also: potency is read from the fitted curve at half-maximal effect; % is scaled to controls: 0 for no effect and ±100 for the full control effect; nearly all actives have a fitted effect of over 60% in size
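Drug-selected KB-V1 cells, grown in DMEM lacking phenol red with 10% FBS, receive compound titrations; after three days at 37 degrees C, surviving cell ATP is quantified by CellTiter-Glo luminescence and responses normalized and curve-fitted.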
SW480 rereplic – inducers of DNA re-replication in SW480 colon cancer cells; 340,000 compounds, 1.8% hits; SW480 DNA re-replication, Hoechst DNA content imaging, 48 h; AID 624297; Potency, µM (doses to about 46.1 µM), for the others: at the highest dose re-replication activation, usual class: activators; also: potency is read from the fitted curve at half-maximal effect; % of control where 0% means no effect; nearly all actives have a fitted effect of over 55% in size
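SW480 cells exposed to compounds for 48 hr at 37 C, 5% CO2, then Hoechst-stained 40 min. Nuclear DNA content imaged by fluorescence scanning (405 nm excitation, 500-530 nm emission); re-replication scored as increased high-intensity nuclei.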
MCF10A rerep – inducers of DNA re-replication in MCF 10A breast cells. MCF 10A DNA re-replication, Hoechst nuclear intensity, 48 h. Potency, µM (series often up to 46.1 µM), for the others: at the top dose activity, positive = re-replication, hits mostly activators. 350,000 compounds, 2.9% hits. AID 624296; also: potency is read from the fitted curve at half-maximal effect; % of control where 0% means no effect; nearly all actives have a fitted effect of over 50% in size
KB-3-1 tox – KB-3-1 parental cell cytotoxicity. 400,000 compounds, 1.4% hits. AID 1347075. Potency, µM (top dose mostly 46.1 µM), usual class: cytotoxic. KB-3-1 viability, CellTiter-Glo ATP luminescence, 72 h; also: potency is read from the fitted curve at half-maximal effect; % is scaled to controls: 0 for no effect and ±100 for the full control effect; nearly all actives have a fitted effect of over 60% in size
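Cytotoxicity measured as CellTiter-Glo luminescence after 72 h at 37 C. Compound titrations were pinned onto drug-naive KB-3-1 parental adenocarcinoma cells grown in DMEM with 10% FBS, and normalized data fitted to concentration-response curves.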
Numbers without * were called inactive; i = inactive; ? = inconclusive; nt = no result given; ! = repeats disagree; [ ] = remark or other dose. Unless noted, calls follow the shape of the dose curve; as a rule, active = well fitted curve in the direction sought with a large enough effect; inconclusive = small, poorly fitted or top-dose-only effect, or another doubt; inactive = no such curve, though single readings can be large; an effect the other way counts as inactive or inconclusive.

SMILES | IL1B secr inh | KB-V1 MDR tox | SW480 rereplic | MCF10A rerep | KB-3-1 tox
COc1ccc(C=O)cc1COc1ccc2c(c1)OCO2 | 47.4 | ? | 3.66µM* | ? | ?
CC1(C)NC(=O)N(CCC(=O)Nc2cc(C(F)(F)F)ccc2Cl)C1=O | 10.0 | i | -12.0% | ? | i
C=CCc1c(C)nc(C)nc1N/N=C/c1ccccc1 | 25.4 | i | -1.7% | -6.4% | i
COC(=O)c1ccccc1N(C)S(=O)(=O)c1cc2c3c(c1)CC(=O)N3CCC2 | nt | i | nt | nt | i
CCOC(=O)c1cccc(NC(=O)CCS(=O)(=O)c2cccs2)c1 | 27.3 | 20.6µM* | -2.4% | 3.8% | i
COc1cc(CNCCO)cc(Cl)c1OCc1ccccc1Cl | -90.8* | i | ? | 2.6%[9.22 µM] | i
CC(=O)NS(=O)(=O)c1ccc(NC(=O)C(Sc2ccccc2)c2ccccc2)cc1 (centres undefined) | 37.4 | ? | -2.7% | 5.4% | i
Cc1cc(C)c(NC(=O)CNC(=O)CN(C)Cc2ccc(Br)s2)c(C)c1 | -2.3 | 16.4µM* | -3.3% | 1.8% | i
Cc1nn(C(C)C(=O)NCCCN2CCCC2)c(=O)c2nn(-c3ccccc3)c(C)c12 (centres undefined) | -7.8 | i | ? | 12.2% | i
COc1cc(C=C(c2nc3ccccc3s2)c2nc3ccccc3s2)cc(OC)c1O | -82.5* | ? | ? | ? | i
CC(C)C(=O)c1cn(CC(=O)N2CCCc3ccccc32)c2ccccc12 | -2.3 | 5.17µM* | 3.6% | 18.5% | i
O=C1c2ccccc2S(=O)(=O)N1CCS(=O)(=O)c1ccc(F)cc1 | -76.2* | i | 15.9% | 14.5% | i
Cc1onc(-c2ccccc2)c1C(=O)NNC(=S)NC(=O)/C=C/c1ccccc1 | 32.5 | 2.91µM* | ? | ? | ?
COc1ccc(C(=O)C2CCCN(Cc3c[nH]c4ccccc34)C2)c(OC)c1 (centres undefined) | ? | i | -2.9% | -4.6% | i
CCOC(=O)c1sc(SCC(=O)Nc2ccc(N(C)C)cc2)nc1N | -66.6* | i | 6.5% | -1.8% | i
CC(C)(C)OC(=O)N1CCC(c2c(C(=O)Nc3ccc4c(c3)OCCO4)cnn2-c2ccc(F)cc2F)CC1 | nt | i | nt | nt | i
CC1(C)CC(=O)C=C(Nc2ccc(Br)cc2F)C1 | -80.8* | ? | -3.2% | -1.4% | i
COc1ccc(NC(=O)COC(=O)C23CC4CC(CC(NC(C)=O)(C4)C2)C3)cc1S(=O)(=O)N1CCOCC1 | 6.7 | i | -2.6% | -2.1% | i
COCc1cc(C)nc(OCC(=O)N/N=C/c2ccc(-c3cc([N+](=O)[O-])ccc3Cl)o2)c1C#N | 0.9 | i | 0.2% | -4.6% | i
CCC(=O)Nc1nonc1-c1nc2ccccc2n1Cc1ccc(Cl)c(Cl)c1 | 82.5 | i | 0.4% | 5.17µM* | i
CCc1ccc(S(=O)(=O)c2nnn3c2nc(NCc2cccs2)c2sccc23)cc1 | nt | i | nt | nt | i
CC(=O)NCc1ccc(C(=O)O)cc1 | -8.1 | i | -1.4% | -11.2% | i
O=C(Cc1ccc(N2CCNC2=O)cc1)N1CCCC(Nc2cccc(F)c2)C1 (centres undefined) | 47.2 | ? | ? | 3.66µM* | 4.11µM*
O=C(O)C1C2CCC(C2)C1C(=O)NCCc1ccccc1 (centres undefined) | 14.3 | i | -49.1% | 10.7% | i
COc1cc(NC(=O)c2cccs2)c(C(=O)OCC(=O)NC(=O)NCc2ccccc2)cc1OC | -15.0 | i | 22.5% | 14.6µM* | i
SMILES | IL1B secr inh | KB-V1 MDR tox | SW480 rereplic | MCF10A rerep | KB-3-1 tox
CCC1CO/C(=C(\C(Cl)=C(Cl)Cl)[N+](=O)[O-])N1 (centres undefined) | -61.3* | i | -1.4% | 2.8% | i
CC(C)CCn1c(COc2ccccc2)nn(CCC#N)c1=S | 38.1 | i | -5.3% | ? | i
Cc1cc(C)c(C#N)c(SCC(=O)c2cc(C)n(CCc3ccccc3)c2C)n1 | -11.0 | i | ? | ? | i
CCC(C)(C)NC(=O)C(c1ccccc1F)N(Cc1ccco1)C(=O)c1csnn1 (centres undefined) | -5.3 | 18.4µM* | 1.3% | 10.6% | i
CC(C(=O)NCc1ccccc1)N1CCN(c2ccc(F)cc2)CC1 (centres undefined) | -14.3 | i | -44.4% | 4.3% | i
COCCOC(=O)c1c(NC(=O)CN2CCc3ccccc32)sc(C(N)=O)c1C | 28.3 | i | 26.7% | -3.0% | i
O=C1CCCc2c1[nH]c1ccc(Cl)cc21 | 21.9 | ? | -4.1% | 1.6% | ?
C[C@H](O)Cc1cc2ccccc2c(=O)o1 | 3.8 | i | 1.1% | 2.91µM* | i
COc1cc2c(C#CCCO)c(-c3ccsc3)oc(=O)c2cc1OC | -73.2* | i | -7.3% | 24.7% | i
O=C(NC1CCN(Cc2ccccc2)CC1)c1ccccc1NS(=O)(=O)c1ccc(F)c(F)c1 | 26.0 | i | -34.1% | -3.4% | i
Cc1ccc(S(=O)(=O)Nc2ccc(O)c3ccccc23)c(C)c1 | -80.7* | i | 1.3% | 20.6µM* | i
O=C([C@H]1O[C@@H](n2ccc(=O)[nH]c2=O)[C@H](O)[C@@H]1O)N1CCSC1 | 4.0 | i | nt | nt | i
CCC(C)c1ccc(Nc2ncccc2C#N)cc1 (centres undefined) | 0.0 | i | 1.3% | -3.3% | i
COC(=O)C1=CN(c2c(C)cc(C)cc2C)C(N)=C(C#N)C1c1ccccc1 (centres undefined) | -13.1 | ? | nt | nt | i
COc1ccc(-c2[nH]nc3oc(=O)c(CCO)c(C)c23)cc1 | -84.3* | i | 4.1% | 10.5% | i
CCN(C1CCCCC1)S(=O)(=O)CCNC(=O)c1ccccc1 | 4.8 | 4.11µM* | -5.0% | -1.2% | i
CCOc1ccc2nc(NC(=O)CSc3nc4c(c(=O)n(C)c(=O)n4C)n3C(C)C)sc2c1 | 7.6 | 3.66µM* | 4.9% | ? | ?
COc1ccc(C(CCNC(C)c2ccccc2)C(C)C)cc1 (centres undefined) | nt | ? | -20.4% | -6.2% | i
CNC(C)C#Cc1ccc2sc3cccc(OC)c3c(=O)c2c1 (centres undefined) | -80.5* | i | 7.31µM* | ? | i
COc1cc(/C=C2/SC(=Nc3ccc(O)cc3)NC2=O)ccc1O | ? | ? | 4.61µM* | 5.17µM* | 9.2µM*
Cc1noc(C)c1C(=O)OC(C)C(=O)Nc1ccc(C(N)=O)cc1 (centres undefined) | 7.4 | i | 3.2% | -0.1% | i
O=C(NCC1CCN(Cc2cccc(Cl)c2)CC1)Nc1ccc(Cl)cc1 | -61.4* | ? | 17.8% | 22.1% | i
CCC(=NCCc1c(C)[nH]c2ccc(OC(F)(F)F)cc12)C1=C(O)CC(c2ccccc2)CC1=O (centres undefined) | 4.3 | 2.91µM* | 11.6µM* | ? | 4.11µM*
CC(=O)Oc1c(Br)cc(N(C(C)=O)S(=O)(=O)c2ccccc2)c2ccccc12 | 30.9 | ? | ? | 16.4µM* | ?
CCN(CC)C(=O)c1ccc2c(c1)N(Cc1ccc(C(F)(F)F)cc1)C(=O)c1ccccc1S2 | nt | i | nt | nt | i
